Experimental data taken from PubChem BioAssay AID591 (National Center for Advancing Translational Sciences (NCATS), 2007).
The campaign covered roughly 59,000 compounds. About 60 (0.1%) were called active. No rule for the calls is given here. The entries come from a sample that favours actives as a whole.

Assay: qHTS Assay for Spectroscopic Profiling in A488 Spectral Region
Details: compound autofluorescence; max dye equivalency: Compound Type: qHTS ECL - SigmaAldrich, hits give high values unless noted; outcome: dye equivalency, Compound Type: qHTS ECL - MLSMR unless noted
From the text: NIH Molecular Libraries Screening Centers Network [MLSCN]
NIH Chemical Genomics Center [NCGC]
Occasionally, the artifactual effect may originate from the compounds own spectral or other biophysical properties which generally tend to track its assay concentration. Pre-screening/profiling the library with respect to the compounds spectral properties should help one exclude false positives early on. While the most informative fluorescent profiling data set is obtained by performing a full excitation and emission scan of each well by using a monochromator-based plate reader, such an approach is practical only on a very limited scale as scanning each well requires long time. An alternative approach, applied here, is to perform plate reader scans using selected excitation and emission wavelength pairs to generate a multidimensional relational database that correlates compound concentration and the respective relative fluorescence intensity at a given wavelength set. A standard curve of Alexa 488 (A488) present on each plate as six-point concentration series, was used to compute a normalized fluorescence response, termed dye-equivalent concentration, for each compound at each concentration.
NCGC Assay Protocol Summary:
100 mM Tris buffer, pH 8.0
The wells in columns 1 through 4 of a Kalypsys polypropylene 1536-well compound plate were filled with standard solutions of fluorophore corresponding to the spectral region of interest. Solutions of A488 were placed in the following wells: Y1, Z1: 3 mM, Y2, Z2: 300 uM, Y3, Z3: 30 uM, Y4, Z4: zero (DMSO), AA1, AB1: 3 uM, AA2, AB2: 900 nM, AA3, AB3: 300 nM, AA4, AB4: zero (DMSO).
Six uL of buffer were dispensed to 1536-well Greiner black plates. Compounds and dye standards (23 nL) were transferred via Kalypsys PinTool. The plates were incubated for 15 min at room temperature, and then read on ViewLux (Perkin-Elmer) High-throughput CCD imager using 480 nm and 540 nm excitation and emission filter set.
Keywords: NIH Roadmap, MLSCN, MLI, MLSMR, qHTS, NCGC, A488, A-488, Fluorescent Profiling.

| SMILES | outcome |
| --- | --- |
| CCOc1ccc(N=NS(=O)(=O)O)cc1 | inactive [dye equivalency, Compound Type: qHTS ECL - NCI] |
| COc1ccc2oc(C)c(NC(C)=O)c2c1 | inactive |
| COc1ccc2nc(NC3=NCN(CC4CCCO4)CN3)nc(C)c2c1 (centres undefined) | inactive |
| CCOC(=O)C1(Cc2ccc(O)cc2)NC(c2ccccc2F)C2C(=O)N(C)C(=O)C21 (centres undefined) | inactive |
| CN1CCc2[nH]nc(-c3n[nH]c4c3CN(C)CC4)c2C1 | inactive [dye equivalency, Compound Type: qHTS ECL - NCI] |
| O=c1c(-c2ccc(F)cc2)nc2cnc(N3CCOCC3)nc2n1-c1ccccc1 | inactive [dye equivalency, Compound Type: qHTS ECL - Pharmacopeia] |
| CCCCCN(C(=O)NC(=O)Nc1ccccc1OC)S(C)(=O)=O | inactive |
| COc1ccccc1CNc1cc(-c2ccccc2CN(C)C)ncn1 | inactive [dye equivalency, Compound Type: qHTS ECL - Pharmacopeia] |
| CCOc1ccc(OCC)c(NC(=O)CN(C)S(=O)(=O)c2cccc3nsnc23)c1 | inactive |
| CC(C)NC(=O)N1CCC2(CC1)CCN(C(=O)c1cccn1C)CC2 | inactive [dye equivalency, Compound Type: qHTS ECL - Pharmacopeia] |
| CN(C)C(=O)c1ccc(-c2cncnc2Nc2ccccc2)cc1 | inactive [dye equivalency, Compound Type: qHTS ECL - Pharmacopeia] |
| CCOc1ccccc1NC(=O)Nc1cc(OC)ccc1OC | inactive [dye equivalency, Compound Type: qHTS ECL - DPISMR] |
| COCCNc1cc(-c2c(C)noc2C)ncn1 | inactive [dye equivalency, Compound Type: qHTS ECL - Pharmacopeia] |
| COc1cc([C@H]2c3cc4c(cc3[C@@H](O[C@@H]3O[C@H]5CO[C@@H](C)O[C@]5(O)C[C@H]3O)[C@@H]3COC(=O)[C@H]23)OCO4)cc(OC)c1O | inactive [dye equivalency, Compound Type: qHTS ECL - SigmaAldrich] |
| COC(=O)Cc1c(C)c2ccc(OCC(=O)NCc3ccc4c(c3)OCO4)cc2oc1=O | inactive [dye equivalency, Compound Type: qHTS ECL - DPISMR] |
| Cc1ccccc1C(OCC(O)CN1CCCCC1CCO)c1ccccc1 (centres undefined) | inactive |
| CCN(Cc1nc2ccccc2c(=O)[nH]1)Cc1cc(=O)oc2cc(C)c(C)cc12 | inactive |
| COCCNc1ncnc2ccc(-c3cccnc3)cc12 | inactive [dye equivalency, Compound Type: qHTS ECL - Pharmacopeia] |
| COCCn1c(=O)c(CCc2ccccc2)nc2cnc(N3CCNCC3)nc21 | inactive [dye equivalency, Compound Type: qHTS ECL - Pharmacopeia] |
